Activity calls are given as the source filed them.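 The calls were made as follows: active = compounds killing one labelled cell type while sparing the other, by normalised counts and ratio limits, not self-fluorescent; inactive = the rest.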
Assay: EMT-state selective cytotoxicity in co-culture – imaging, PC-3E GFP, TEM4-18 mCherry, primary screen (AID 1345086);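 also: cells exposed to compound for 72 h before imaging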;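 as to red/green cell ratio (normalised): normalised mesenchymal count divided by normalised epithelial count so high means epithelial killing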
Conditions: PC-3E GFP / TEM4-18 mCherry co-culture, imaging cell counts, at 1 µM; for red/green cell ratio (normalised): actives lie on both sides, counts scaled to control wells, 1 = unselective
[1] = measured here: epithelial PC-3E GFP cell survival
[2] = measured here: mesenchymal TEM4-18 mCherry cell survival

C[N+](C)(C)CCCCCC[N+](C)(C)C
red/green cell ratio (normalised): 0.92 (inactive) | normalised cell number [1]: 1.09 | normalised cell number [2]: 1

Nc1ccc(C(=O)Oc2ccccc2)c(O)c1
red/green cell ratio (normalised): 1.06 (inactive) | normalised cell number [1]: 0.61 | normalised cell number [2]: 0.65

CC(=O)OC/C=C(C)/C=C/C=C(C)/C=C/C1=C(C)CCCC1(C)C
red/green cell ratio (normalised): 0.94 (inactive) | normalised cell number [1]: 1 | normalised cell number [2]: 0.94

CCN(CC)C(C)CN1c2ccccc2Sc2ccccc21 (centres undefined)
red/green cell ratio (normalised): 0.85 (inactive) | normalised cell number [1]: 1.09 | normalised cell number [2]: 0.92

O=C(O)CCNC(=O)c1ccccc1
red/green cell ratio (normalised): 0.71 (inactive) | normalised cell number [1]: 1.22 | normalised cell number [2]: 0.87

CC(=O)OCC1=C(C(=O)O)N2C(=O)[C@@H](NC(=O)Cc3cccs3)[C@H]2SC1
red/green cell ratio (normalised): 1.02 (inactive) | normalised cell number [1]: 1.21 | normalised cell number [2]: 1.23

Cc1cc(C(C)(C)C)c(O)c(C(C)(C)C)c1
red/green cell ratio (normalised): 0.93 (inactive) | normalised cell number [1]: 1.01 | normalised cell number [2]: 0.94

CC(=O)OCC(COC(C)=O)OC(C)=O
red/green cell ratio (normalised): 1.26 (inactive) | normalised cell number [1]: 0.97 | normalised cell number [2]: 1.22

O=c1cc[nH]c(=S)[nH]1
red/green cell ratio (normalised): 0.81 (inactive) | normalised cell number [1]: 1.32 | normalised cell number [2]: 1.07

CC(=O)NO
red/green cell ratio (normalised): 1.09 (inactive) | normalised cell number [1]: 1.08 | normalised cell number [2]: 1.18

CC(=O)NCCCCCC(=O)O
red/green cell ratio (normalised): 0.96 (inactive) | normalised cell number [1]: 0.98 | normalised cell number [2]: 0.95

CCN(CC)CCOC(=O)C(Cc1cccc2ccccc12)CC1CCCO1 (centres undefined)
red/green cell ratio (normalised): 1.07 (inactive) | normalised cell number [1]: 0.99 | normalised cell number [2]: 1.06

CC(C(=O)O)c1ccc2c(c1)[nH]c1ccc(Cl)cc12 (centres undefined)
red/green cell ratio (normalised): 1.13 (inactive) | normalised cell number [1]: 1.37 | normalised cell number [2]: 1.54

Cc1cc(NC(=O)C2=C(O)c3ccccc3S(=O)(=O)N2C)no1
red/green cell ratio (normalised): 0.87 (inactive) | normalised cell number [1]: 0.97 | normalised cell number [2]: 0.84

CC(=O)Oc1cccc2c1C(=O)c1c(OC(C)=O)cc(C(=O)O)cc1C2=O
red/green cell ratio (normalised): 0.93 (inactive) | normalised cell number [1]: 1.07 | normalised cell number [2]: 0.99

C[n+]1c2cc(N)ccc2cc2ccc(N)cc21 (tested in a mixture with another compound)
red/green cell ratio (normalised): 0.5 (inactive) | normalised cell number [1]: 0.56 | normalised cell number [2]: 0.28

CN1CCN(CC(=O)N2c3ccccc3C(=O)Nc3cccnc32)CC1
red/green cell ratio (normalised): 0.9 (inactive) | normalised cell number [1]: 1.08 | normalised cell number [2]: 0.97

C=CCSCC1Nc2cc(Cl)c(S(N)(=O)=O)cc2S(=O)(=O)N1 (centres undefined)
red/green cell ratio (normalised): 1.09 (inactive) | normalised cell number [1]: 1.09 | normalised cell number [2]: 1.19
